The source of these data is PubChem BioAssay AID1508600 (Functional Genomics Laboratory (NCATS/FGL), 2020).

In all, about 53,000 sequences went through this assay and about 3,700 (7%) were called active.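 Rule for the calls: active = gene knockdowns whose robust z-score for IL-1 alpha signal is at least 2 or at most -2, so actives lie on both sides; inactive = the rest.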 The full list was thinned out, with actives kept by preference.

This test can be described thus: Components of the Cytosolic LPS Sensing Pathway: Gene Identification via Genome-wide siRNA Screen.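 Note: robust z of the log signal after scaling to non-targeting control siRNA wells of the plate.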 The following applies: RAW264.7 macrophages, IL-1a HTRF, actives lie on both sides, screened at 100 nM (by protocol), cells primed 5 h with Pam3CSK4 first. The gist of the method:
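Using IL-1a HTRF as read-out, the screen measured release from RAW264.7 cells after 48h siRNA knockdown (100 nM), 5 h Pam3CSK4 priming and 24 h cytosolic LipidA. Values were expressed relative to negative-control wells as robust z-scores.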
A general note: Time-resolved FRET reads energy transfer from a long-lived donor to a nearby acceptor.
As for CCUCAGUUAUAGAUGAUCUTT against Rdh11, the z-score is 0.319 (inactive).
Consider GGAGAUGGACUCACUGAUGTT against Zscan20, for which the z-score was -1.32 (inactive).
The same measure for GCAUACAAGACCGUGAUCATT against Psmc4: -2.03 (active).
The same measure for GGAACUUCAUUGAACUAUGTT against Trmt2b: -0.363 (inactive); for GGCAAUGUUUUUCUUGUUGTT against 9330132A10Rik: -1.12 (inactive).
Regarding GGCAUCUGUUACCCAGAAUTT against Zfp384, the z-score is -1.92 (inactive).
The same measure for GGGCUUUGUGCCCAACAUGTT against Rtcb: 0.278 (inactive).
Next, GCUACGCUUCCUUAUUUGCTT against Tubgcp3: 0.525 (inactive); GGAAAAAUCAGUUUCGUCUTT against Dgkq: 0.305 (inactive).
As to GGCUUUCUUUUUGAAAGAATT against Arhgap10, the z-score was 0.78 (inactive).
Next, CCCUCUCUACGAUGACUCUTT against Parm1: -2 (active).
The same measure for CCAUCUUGACAUCUCGUGUTT against Olfr592: -1.9 (inactive); for CGAUGUUACUAUAGGAUCUTT against A730036I17Rik: 0.33 (inactive); for GGCAAAUGUACUAAAAUGATT against Gpr34: 0.764 (inactive).
The same measure for GGAGAAGGAUGAAGACGGATT against Map1lc3a: 0.397 (inactive); for GGACUUAUUAUGUGAGUGUTT against Ncbp2: 0.555 (inactive).
As for GGAGAUCAUGUCAAAAAAGTT against Ibtk, the z-score is -0.848 (inactive).
Next, GGAGGAGCUUAGCCCUUUUTT against Bad: 2.28 (active); CGGUUACAGGUGAAAUCCUTT against Sval1: -1.36 (inactive).
Next, “CGAUGUAAGGAAAGAAAGGTT against Cd14”: -1.47 (inactive); GGCUAUGCAUCUCCUGUCATT against Gata4: -0.935 (inactive); GGUGCAGAGCUUGAGAUGATT against Anks3: -0.729 (inactive).
The same measure for GGGUAACAGAUGAAGGGUCTT against Synpo2l: 2.48 (active); for CGGAAUGAUUCUGACUAAUTT against Mmp7: 0.546 (inactive); for GGAGGUACCACAAAAGGCATT against Kif2c: 0.0217 (inactive).
With GCCUUAACUAUAGUCCAGATT against Scn7a, the z-score is -0.928 (inactive).
Next, GGAAAACCUUGGACAGGAGTT against Olfr876: -0.267 (inactive).
Next, GGUGUUCCUAUAAAAGUAUTT against Tfb2m: 0.597 (inactive); GGUUCCAUGUUCAGAAUUUTT against Alg9: 2.04 (active); GGGCCUCUUCCUUAAGCAUTT against Snx8: -0.382 (inactive).
The same measure for GGCCCGAAACAAGAAAUCCTT against Ikbke: 0.957 (inactive).
GCCGAGUUUACUUGUUUGATT against Exd1: the z-score was 0.554 (inactive).
The same measure for GGAUCGAUCUGACAUCAAATT against Epyc: -0.31 (inactive); for GGACUACAUGGAUGCCAUGTT against Prkrip1: 0.482 (inactive).
The same measure for “GGACUUGCUAAGAGACCAATT against Cntn2”: 4.74 (active).
The same measure for GGGUUUCCUACAGAGUACCTT against Amer3: -0.845 (inactive); for GGCUCAGAUCAGAACUACGTT against Inpp4a: -0.129 (inactive); for CCUUGUACCCAGUAAAGUCTT against Mab21l4: 0.586 (inactive).
For CCAACUUUCUCUUAGGAAATT against Igfl3, the z-score is -0.487 (inactive).
Take GGUGCAGAAUCUCUCAUUGTT against Mrpl30: the z-score is -2.14 (active).
Next, GGAGCUUUCUCAAGAUUCATT against Arid1a: 0.263 (inactive).
Next, GCUAACUUAGAUAUCCAGGTT against Abtb2: 0.125 (inactive); GGAUACAAAUGAAAGCUUATT against Zfp354b: -0.307 (inactive).
For the sequence GGAGACUUAUUGAGCAAGUTT against Usp44, the z-score was 4.42 (active).
Next, GGGACAAGAAGAACAAGAGTT against Srp14: -1.33 (inactive); CCUUCGUAGCCUGUAUCAUTT against Myadm: -0.173 (inactive).
The same measure for CGGUGAAGACUAUCAUGGUTT against Tln1: -0.791 (inactive).
Take CCAAAGUCAUAAUUCCAACTT against Timm23: the z-score is 0.202 (inactive).
Next, GGAGGAUUCAUGCUUUGUUTT against Morc2b: 0.238 (inactive).
In the case of GGUACCAAUUGAAGAUAUATT against Ncoa7, the z-score was 2.2 (active).
With GGUAGCAAAUCCAACAAGATT against Slamf1, the z-score was 0.226 (inactive).
For the sequence GCUGAUCCAACUGGAAUCUTT against Cep164, the z-score was 0.61 (inactive).
Next, GAUGUCCUUCACCUUUGCCTT against Atp5d: -1.9 (inactive); GGAUCAACCUAGAAGCUUGTT against Strada: -0.192 (inactive).
Next, GGUGAAAGAGAAGACUGAATT against Aimp1: -0.418 (inactive); GCAGUUCUCCUAUUUCAUCTT against Cdc45: 2.03 (active).
The same measure for GGACAUGACAUCCAAAGACTT against Prmt1: -0.649 (inactive).
For GGUCCUCGGUUACAGAAACTT against Cnr2, the z-score was -0.263 (inactive).
For the sequence CCAUCUGUAACGGAUCUGATT against Prorsd1, the z-score was 0.893 (inactive).
The same measure for GCUGUUUUGUCUCCAGCCCTT against Zbtb20: -0.118 (inactive); for GGAGGACGUGAACUUUGACTT against Stk32c: 0.648 (inactive); for GGGUUACAAUAACUGGACATT against Ggcx: 2.32 (active).
Next, GGUAUAGUUAAAGUGAGAGTT against Sp8: -0.883 (inactive); CCCACAGUACAUUCUAAAATT against Arsb: 0.776 (inactive).
Next, GGUAGGAAGCUAGAGAAAUTT against Synj2: 0.139 (inactive); GGACCAUGAGACGAUGGGATT against Dysf: 0.167 (inactive); GGCCAACUCUAUUUUGAAGTT against Lrp2bp: 0.362 (inactive).
Regarding “GGAUACAUGUGGUGCCAAUTT against Banf1”, the z-score is -0.529 (inactive).
